Source: PubChem (National Center for Advancing Translational Sciences (NCATS))
Pf growth 48h: inhibits P. falciparum growth in the first generation, 48 h; P. falciparum luciferase growth in erythrocytes, 48 h; 310,000 compounds, 5.9% hits; Potency, µM (doses to about 28.7 µM), inactives show top-dose activity change, negative = inhibition, most hits filed as inhibitors; also: potency is read from the fitted curve at half-maximal effect; % is scaled to controls: 0 for no effect and ±100 for the full control effect
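In quantitative HTS format, infected erythrocytes bearing luciferase-reporter parasites were treated for a single generation at 37 C. Luminescence after adding detection reagent served as the growth measure.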
LmPK inhibitor: LmPK (Leishmania mexicana) enzyme inhibition; Q27686; purified LmPK, Kinase-Glo ATP luminescence, 1 h; Potency, µM (titrated, usually from 57.5 µM), inactives show at the highest dose activity change, negative = inhibition, actives largely listed as inhibitors; 290,000 compounds, 0.37% hits; AID 1721; also: potency is read from the fitted curve at half-maximal effect; % is scaled to controls: 0 for no effect and ±100 for the full control effect
Target sequence (Q27686 whole entry, looked up): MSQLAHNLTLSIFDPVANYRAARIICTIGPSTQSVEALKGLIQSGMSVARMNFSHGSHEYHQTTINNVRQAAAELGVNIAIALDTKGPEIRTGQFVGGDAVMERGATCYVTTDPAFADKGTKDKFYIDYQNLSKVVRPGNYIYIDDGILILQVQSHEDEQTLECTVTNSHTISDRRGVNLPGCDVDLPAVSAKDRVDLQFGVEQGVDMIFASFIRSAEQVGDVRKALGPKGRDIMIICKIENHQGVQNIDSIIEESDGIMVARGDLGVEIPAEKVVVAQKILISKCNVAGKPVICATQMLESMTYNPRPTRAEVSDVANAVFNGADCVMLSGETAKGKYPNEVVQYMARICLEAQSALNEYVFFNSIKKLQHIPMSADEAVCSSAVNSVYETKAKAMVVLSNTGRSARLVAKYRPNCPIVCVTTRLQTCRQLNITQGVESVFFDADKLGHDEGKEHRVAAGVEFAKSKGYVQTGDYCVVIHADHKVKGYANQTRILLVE
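In 50 mM imidazole pH 7.2 with 7 mM MgCl2, LmPK (0.1 nM) turned over PEP (0.5 mM) and ADP (0.1 mM) for 1 h at room temperature. Luciferase read-out of ATP.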
CHX counter: counter-screen for Shiga toxin inhibitors: cycloheximide protein synthesis inhibition. 300,000 compounds, 12% hits. max response, %. AID 2314. cell reporter, cycloheximide protein synthesis inhibition counterscreen; in the data active = max response mostly above about 13%, no sharp cut-off; inactive = mostly below about 14%; also: read at 38.3 µM for the half of the compounds with a filed dose; 0% is about no effect
Shiga toxin inh: inhibitors of Shiga toxin in Vero cells. Vero cells, Shiga toxin protein synthesis inhibition reporter. inhibition, % at 38.7 µM. 290,000 compounds, 9.2% hits; in the data active = inhibition mostly above about 28%, no sharp cut-off; inactive = mostly below about 43%; also: 0% is about no effect
Pf growth 96h: inhibits malaria parasite growth, 96 h; P. falciparum luciferase reporter growth, 96 h; AID 504834; Potency, µM (doses to about 28.7 µM), for the others: at the top dose activity change, negative = inhibition, hits mostly inhibitors; 320,000 compounds, 6.9% hits; also: potency is read from the fitted curve at half-maximal effect; % is scaled to controls: 0 for no effect and ±100 for the full control effect
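Two-generation exposure (96 h) targets delayed-death phenotype. Reporter parasites carrying integrated firefly luciferase, in red cells at 2% hematocrit and 0.05% parasitemia final, kept at 37 C, 5% CO2; luminescence loss indicates inhibition.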
Numbers without * were called inactive; ? = inconclusive; nt = no result shown. Compounds with a hit are over-represented: about 22% of the library has one in this group of screens. Unless noted, calls follow the shape of the dose curve; as a rule, active = well fitted inhibition curve with a large enough effect; inconclusive = small, poorly fitted or top-dose-only effect, or another doubt; inactive = no such curve, though single readings can be large or run the other way.

SMILES	Pf growth 48h	LmPK inhibitor	CHX counter	Shiga toxin inh	Pf growth 96h
CCOC(=O)C1CCCN(Cc2cc(=O)oc3cc(C)c(C(C)C)cc23)C1 (centres undefined)	-25.4%	-0.6%	11.0	20.7	0.0%
CCOC(=O)C1CCN(S(=O)(=O)c2ccc(C(C)(C)C)cc2)CC1	-4.9%	4.6%	-2.8	17.3	?
C=CCn1c(Cc2c(C)[nH]c3ccccc23)nnc1SCC(=O)NCc1ccc(F)cc1	8.28µM*	2.4%	-2.0	-3.0	0.262µM*
COc1ccc(CNC(=O)c2cc(=O)c3cc(C)cc(C)c3o2)cc1	22.7%	-4.1%	7.2	13.7	31.1%
C/C=C(\C)C(=O)NCCN1C2=NC[C@H](Cc3ccccc3)N2C[C@H]1Cc1ccc(O)cc1	-20.7%	0.5%	0.6	5.6	3.7µM*
Cc1cccc(Nc2nnc(SCC(=O)Nc3cccc(S(=O)(=O)N4CCCCC4)c3)s2)c1	28.9%	-2.5%	29.2*	77.5*	-15.7%
COc1ccc(S(=O)(=O)N(C)C)cc1NC(=O)CCCSc1ccccc1	?	-2.4%	8.9	-5.4	?
Cc1cc(NS(=O)(=O)c2ccc(NC(=O)C(C)Oc3cc(C)c(Cl)c(C)c3)cc2)no1 (centres undefined)	-6.4%	-0.4%	-3.8	-14.2	?
C=CCn1c(-c2ccc(OC)cc2)nc2ccccc21	1.8%	-3.9%	35.5*	30.3*	0.2%
CCOc1ccc(-c2nnn(CC(=O)Nc3cccc(OC)c3)n2)cc1OCC	-23.4%	8.4%	1.0	-2.5	11.7µM*
O=C(N/N=C/c1ccc(F)cc1)c1ccccc1	101.8%	-18.4%	32.7*	125.7*	20.6%
CC1=C(C(=O)OCC(C)C)C2(O)C(=O)c3ccccc3C2(O)N1 (centres undefined)	-11.7%	-1.0%	1.1	1.4	-3.0%
CCOc1ccc(C(C)=O)cc1Cn1c(=O)oc2ccccc21	-10.5%	2.0%	3.0	-7.6	-2.7%
COc1ccc(CCNC(=O)c2cc(-c3ccccc3)on2)cc1OC	-1.9%	-7.4%	4.1	9.7	nt
c1cncc(N=c2scc(-c3cccc4ccccc34)n2CCCn2ccnc2)c1	9.28µM*	-0.8%	-4.9	-18.1	9.28µM*
CS(=O)(=O)Nc1ccccc1C(=O)Nc1ccccc1Cl	-3.5%	9.4%	-2.0	19.3	?
Cc1ccccc1CNS(=O)(=O)c1c(C(=O)N2CCCCC2)c(C)n(C)c1C	-8.3%	-2.1%	1.8	-4.0	-15.7%
CC1CCN(c2ccc3c(c2)S(=O)(=O)c2cccc(C(=O)NC4CCCCC4)c2C3=O)CC1	?	nt	nt	nt	8.9%
CC(/C=C/c1ccc(N(C)C)cc1)=N\N=C1\NC(=O)CC(C(=O)Nc2ccccc2)S1 (centres undefined)	62.3%	-1.3%	49.3*	63.2*	22.8%
Cn1c(SCc2ccc(C#N)cc2Cl)nc2ccccc21	184.4%	-27.6%	39.9*	125.3	226.8%
CCN(CC)CCCC(C)Nc1cc(/C=C/c2ccccc2Cl)nc2cc(Cl)ccc12 (centres undefined)	0.477µM*	nt	nt	nt	0.601µM*
CCC(C)c1ccc(O)c(N)c1 (centres undefined)	?	0.7%	-0.9	20.3	?
Oc1ccc(-c2nnc(SCC3CCCCC3)o2)cc1	102.5%	1.8%	22.1*	82.2*	?
CN(c1ccc(OCC(=O)Nc2nc3ccccc3s2)cc1)S(=O)(=O)c1ccccc1	?	1.2%	-2.8	-7.9	5.22µM*
COc1ccccc1C(c1nnnn1C1CCCC1)N1CCN2CCCC2C1 (centres undefined)	13.1µM*	1.9%	-5.3	-8.8	101.5%
SMILES	Pf growth 48h	LmPK inhibitor	CHX counter	Shiga toxin inh	Pf growth 96h
O=S(=O)(NCc1ccco1)c1ccc2c(c1)Cc1ccccc1-2	?	1.6%	48.0*	40.6*	63.3%
CC(C)[C@H](NC(=O)N1c2ccccc2NC(=O)[C@@H]1C(C)C)C(=O)N1CCC[C@H]1C(=O)O	7.4%	-9.0%	0.2	3.0	52.6%
Cc1ccc(C)c(OCC(=O)Nc2nonc2NC(=O)COc2cc(C)ccc2C)c1	?	-4.3%	-1.3	-12.5	3.1%
Cc1nnc(NC(=O)c2ccc3ccccc3c2)s1	189.0%	0.7%	31.4*	74.5*	7.7%
O=C(N/N=C/c1ccc([N+](=O)[O-])o1)c1cc(-c2ccc(-c3ccccc3)cc2)nc2ccccc12	?	1.6%	31.8*	100.7*	?
O=C(Nc1ccc(N2CCOCC2)c(Cl)c1)c1ccc(F)cc1	?	-4.4%	31.2*	18.1*	-6.3%
CC(/C=C/c1ccc(N(C)C)cc1)=N/N=C1/NC(=O)CC(C(=O)Nc2ccc(Cl)cc2)S1 (centres undefined)	55.3%	0.5%	47.9*	59.6*	-2.8%
Cc1ccc(CN2CCN(C3CCOCC3)CC2CCO)cc1 (centres undefined)	28.5%	-1.9%	0.4	2.9	?
